Screening results: PubChem, Small Molecule Screening Facility, UW Madison
RMI FANCM FP – blocks RMI1/RMI2 complex binding to FANCM MM2 peptide | Fluorescence polarization, RMI core complex with F-MM2 peptide; active compounds read low | 70,000 tested, 0.58% active | FP signal (polarization) at 33 µM; in the data active = FP signal below about 40
A number is an active result; 0 = inactive; ! = not active in a repeat. This excerpt belongs to a sample that is enriched for hits.

SMILES | RMI FANCM FP
Cc1nn(CCC#N)c(C)c1[Se]c1c(C)nn(CCC#N)c1C | 0
NCCc1cccc(O)c1 | 19
O=S(=O)(c1cccs1)N1CCOC12CCNCC2 | 0
Cc1[nH]c2ccc(O)cc2c1CCN | 0
CCCCCCCC(=O)NC(Oc1ccc(OC)cc1)C(Cl)(Cl)Cl (configuration not stated) | 0
O=[N+]([O-])c1ccc(NCc2ccco2)c2nonc12 | 0
O=C(O)C(=O)Cc1ccc(Cl)cc1 | 0
S=C(Nc1ccc(Cl)cc1Cl)N1CCCC1c1cccnc1 (configuration not stated) | 0
C[C@@H]1C(=O)O[C@H]2[C@H]1CC[C@@]1(C)C=CC(=O)[C@@]3(C)O[C@@]213 | 31!
CCN(CC)C(=O)N[C@@H]1C=C2c3cccc4[nH]cc(c34)C[C@H]2N(C)C1 | 0
COC(=O)[C@]1(C)CC[C@]2(C)CC[C@]3(C)C4=CCc5c(cc(O)c(O)c5C)[C@]4(C)CC[C@@]3(C)C2C1 (some centres not stated) | 13
CC[C@@H](C(N)=O)N1CCCC1=O | 26
C=C(C)[C@H]1Cc2c(ccc3c2O[C@@H]2COc4cc(OC)c(OC)cc4[C@@H]2C3=O)O1 | 0
COc1cc2c(cc1OC)[C@@H]1C(=O)c3ccc4c(c3O[C@@H]1CO2)CC(C(C)C)O4 (some centres not stated) | 0
CN1CCc2cc(C(CN)N(C)C)ccc21 (configuration not stated) | 0
COC(=O)c1ccc(C(=O)Nc2ccc(Cl)cc2C(=O)c2ccccc2)cc1 | 0
O=P(N=P(O)(c1ccccc1)c1ccccc1)(c1ccccc1)c1ccccc1 | 0
N#Cc1ccccc1CN1Cc2ccccc2C1=N | 0
Brc1ccc2nc(N3CCNCC3)sc2c1 | 0
C#CCSc1nc(C)c(Cc2c(F)cccc2Cl)c(OC(=O)N(C)C)n1 | 0
CC12CCCCC1CCC1C2CCC2(C)C(O)/C(=C/c3ccccc3F)CC12 (configuration not stated) | 0
CC[C@@H](CO)NC(=O)[C@@H]1C=C2c3cccc4c3c(cn4C)C[C@H]2N(C)C1 | 0
O=C(NCc1c(F)cccc1F)c1cc2cccnc2n(Cc2ccc(F)cc2)c1=O | 0
COc1ccc(CC(=O)N2CCN(Cc3nc(-c4cccs4)cs3)CC2)cc1OC | 0
CC(C)N1CCN(c2ccc(C=O)cc2)CC1 | 0
COc1ccc(/C=C2\CC3C4CCC5CC(O)CCC5(C)C4CCC3(C)C2=O)cc1 (configuration not stated) | 0
ClC12CCCCC1C(c1ccccc1)NCC2 (configuration not stated) | 0
COc1cc(CCN)ccc1O | 0
COc1cc2c(cc1OC)[C@@H]1C(=O)c3ccc(OC)c(CC=C(C)C)c3O[C@@H]1CO2 | 29
CC[C@@H](CO)NC(=O)[C@@H]1C=C2c3cccc4[nH]cc(c34)C[C@H]2N(C)C1 | 4!
